TRHR ag – agonists of human TRH receptor; TRHR cells, calcium flux fluo-8, FDSS agonist mode; activation, % at 2 µM; 360,000 compounds, 0.18% hits; also: 0% is about no effect
Target sequence (P34981 whole entry, looked up): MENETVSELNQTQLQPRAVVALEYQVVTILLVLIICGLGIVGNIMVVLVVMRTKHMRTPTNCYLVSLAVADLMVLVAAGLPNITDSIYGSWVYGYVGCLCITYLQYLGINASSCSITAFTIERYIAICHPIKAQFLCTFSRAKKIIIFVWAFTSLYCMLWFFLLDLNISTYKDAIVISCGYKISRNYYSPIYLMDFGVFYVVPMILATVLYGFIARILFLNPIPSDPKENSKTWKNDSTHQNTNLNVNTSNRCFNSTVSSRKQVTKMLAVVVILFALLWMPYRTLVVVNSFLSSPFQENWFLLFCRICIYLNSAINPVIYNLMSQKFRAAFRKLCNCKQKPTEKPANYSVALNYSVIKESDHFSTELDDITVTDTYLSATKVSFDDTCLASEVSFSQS
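TRHR-expressing cells, plated overnight in medium with 10% serum, were loaded with fluo-8 calcium dye at room temperature. After a 10 s baseline, library compound was pin-added and calcium release was recorded kinetically (ex 480/em 530) as agonist response.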
D1 antagonist – blocks dopamine activation of the human D1 receptor. P21728. HEK293 TREx D1 cells, calcium flux, dopamine EC80; hits give low values. activity change, negative = inhibition, % at 10 µM. 360,000 compounds, 3.2% hits; in the data active = activity change below about -30%; also: % is scaled to controls: 0 for no effect and ±100 for the full control effect
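After overnight tetracycline induction at 30 C, force-coupled D1 HEK293 cells took up a no-wash calcium dye at room temperature. Compounds were added and monitored 180 s, and the response to EC80 dopamine was then recorded.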
D1 agonist – agonists of human D1 dopamine receptor; P21728; HEK293 T-REx D1 cells, calcium flux, agonist mode; 360,000 compounds, 1% hits; AID 504660; activation, % at 2 µM; also: 0% is about no effect
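Inducible HEK293 T-REx D1 cells, force-coupled to calcium signalling, were plated at 4000 cells/well with tetracycline and held overnight at 30 C. After no-wash calcium dye loading, compound-evoked calcium rise over 180 s flagged agonists.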
TRHR PAM – TRH receptor (human) allosteric enhancement; P34981; 360,000 compounds, 0.66% hits; enhancement, % at 2 µM; TRHR cells, fluo-8 calcium fluorescence, EC20 TRH enhancement; in the data active = enhancement above about 30%; also: 0% is about no effect
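TRHR-expressing cells loaded with fluo-8 calcium dye were read kinetically (ex 480/em 530) during compound addition, then stimulated with an EC20 of TRH (10 nM final). Enhancement of the Gq-mediated intracellular calcium response was scored.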
LDHA block – inhibitors of human lactate dehydrogenase A; P00338; purified LDHA, NADH/diaphorase-resazurin fluorescence; hits give low values; 480,000 compounds, 0.15% hits; activity change, % (values are at about 110 or 230 µM); in the data active = activity change below about -30%;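 also: plate controls were DMSO wells for no effect and wells without enzyme for full effect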
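LDH5 2 nM; NADH 0.06 mM, pyruvate 0.2 mM; 200 mM Tris pH 7.4, EDTA, Tween-20; 5 min RT. Detection: diaphorase 0.133 mg/mL + resazurin 37 µM, fluorescence ex540/em590 at 0 and 20 min; normalized to enzyme-free and DMSO wells.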
D1 PAM – human D1 dopamine receptor positive modulation; P21728; HEK293 TREx D1 cells, calcium flux, dopamine EC20 potentiation; potentiation, % at 10 µM; 360,000 compounds, 0.036% hits; AID 504651; in the data active = potentiation above about 30%; also: 0% is about no effect
* marks the source's active call; other numbers are inactive results; ! = a repeat was not active. A selection: hits, their analogues and other compounds. The true share with any hit is near 3.6%. Rule as the data show it, unless noted: active = activation above about 30%; inactive = the rest.

Screening CC(=O)c1sc(N/N=C\c2ccc(N(C)C)cc2)nc1C returned TRHR ag 2, D1 antagonist -9, D1 agonist -1, TRHR PAM -1, LDHA block -13 and D1 PAM -3.
For COc1ccc(NC(=O)CNC(=O)c2ccco2)cc1 the results were TRHR ag 1, D1 antagonist -1, D1 agonist 5, TRHR PAM -3, LDHA block -5 and D1 PAM -4.
CCOC(=O)c1cccc(NC(=O)c2ncoc2-c2ccco2)c1 was read as TRHR ag -1, D1 antagonist -39*, D1 agonist 16, TRHR PAM 4, LDHA block -10 and D1 PAM -1.
Screening COc1cccc(CNc2nnnn2C)c1OC returned TRHR ag 0, D1 antagonist 19, D1 agonist -2, TRHR PAM -1, LDHA block -2 and D1 PAM -4.
N#Cc1c(C(F)(F)F)cc(-c2ccccc2)nc1SCc1nc(N)nc(N2CCOCC2)n1 was read as TRHR ag 23, D1 antagonist -17, D1 agonist 70*, TRHR PAM -4, LDHA block -7 and D1 PAM -3.
CC(C)c1nc2oc3c(N(CCO)CCO)ncnc3c2c2c1CCC2 was read as LDHA block 8.
Screening CCCS(=O)(=O)N1CCCC(C(=O)NCCCN2CCN(c3cccc(Cl)c3)CC2)C1 (stereo unspecified) returned TRHR ag 0, D1 antagonist -24, D1 agonist 2, TRHR PAM 11, LDHA block -3 and D1 PAM -12.
`Cc1ccc(N2CC(C(=O)N3CCc4ccccc43)CC2=O)cc1` (stereo unspecified) gave TRHR ag -1, D1 antagonist -13, D1 agonist -1, TRHR PAM 0, LDHA block 3 and D1 PAM -3.
`Cc1ccc(C(CNC(=O)c2cc(-c3cccs3)on2)N2CCOCC2)cc1` (stereo unspecified) gave LDHA block 0.
`CCOC(=O)C1=C(C)N=c2s/c(=C\c3ccc(OCC(=O)O)cc3)c(=O)n2C1c1ccc(Cl)cc1` (stereo unspecified) gave TRHR ag 9, D1 antagonist 2, D1 agonist 38*, TRHR PAM 4, LDHA block -5 and D1 PAM -5.
CCOc1ccccc1NC(=O)c1ncoc1-c1ccc(OC)cc1 was read as LDHA block 20.
Screening Cc1ccccc1C(=O)Nc1cc(S(=O)(=O)N2CCCCC2)ccc1N1CCN(C)CC1 returned TRHR ag 0, D1 antagonist 5, D1 agonist 5, TRHR PAM -1, LDHA block 4 and D1 PAM -2.
Nc1c(C(=O)CSc2nccn2-c2cccc(F)c2)c(=O)[nH]c(=O)n1C1CC1 was read as TRHR ag 0, D1 antagonist -31*, D1 agonist 3, TRHR PAM -5, LDHA block -7 and D1 PAM -3.
C=CCN1C(=O)/C(=C\C=C2\N(C)c3ccccc3C2(C)C)SC1=S was read as TRHR ag 25, D1 antagonist -1, D1 agonist 85*, TRHR PAM 1, LDHA block -10 and D1 PAM -8.
Screening CCOC(=O)CN1C(=O)N[C@@H](CCc2ccccc2)C(C(C)=O)=C1C returned LDHA block -2.
`COC(=O)c1cc(OC)c(OC)cc1NC(=S)N1CCN(Cc2ccccc2)CC1` gave TRHR ag 0, D1 antagonist -32*, D1 agonist -1, TRHR PAM 10, LDHA block 2 and D1 PAM -4.
Screening N#Cc1cccc(NC(=O)Nc2cccs2)c1 returned TRHR ag 1, D1 antagonist -53*, D1 agonist 42*, TRHR PAM 3, LDHA block -3 and D1 PAM -10.
O=C(NC1CCCc2c1cnn2-c1ccccc1F)c1ccccn1 (stereo unspecified) was read as TRHR ag -1, D1 antagonist -38*, D1 agonist 11, TRHR PAM 5, LDHA block -13 and D1 PAM -3.
For CC1CC(C)(C)CC2(C1)NC(=O)N(CC(=O)Nc1cc([N+](=O)[O-])ccc1F)C2=O (stereo unspecified) the results were TRHR ag 1, D1 antagonist -33*, D1 agonist 1, TRHR PAM 2, LDHA block -13 and D1 PAM -6.
For COc1ccc([N+](=O)[O-])cc1NC(=O)Nc1ccc(OC)c(OC)c1 the results were TRHR ag 0, D1 agonist -1, TRHR PAM 1, LDHA block 1 and D1 PAM -7.
Cc1ccc2c(c1)C1CN(C)CCC1N2C(=O)c1cccc(S(=O)(=O)N2CC(C)CC(C)C2)c1 (stereo unspecified) was read as TRHR ag -2, D1 antagonist 10, D1 agonist 2, TRHR PAM -7, LDHA block -1 and D1 PAM -6.
CCCCNC(=O)/C(C#N)=C/c1ccc(F)cc1F was read as TRHR ag 1, D1 antagonist -52*, D1 agonist 2, TRHR PAM 4, LDHA block -1 and D1 PAM -10.
Screening COc1ccc(C2C=C(c3cccs3)Nc3nc(CCCO)nn32)cc1 (stereo unspecified) returned TRHR ag 99*, D1 antagonist 8, D1 agonist 64*, TRHR PAM 0 and D1 PAM 7.
`CCOC(=O)c1sc(NC(=O)c2ccc(F)c(S(=O)(=O)N3CCCCC3)c2)cc1C` gave LDHA block -3.
`COc1ccc2nc(SCC(=O)N3CC(=O)Nc4ccccc43)c(C#N)cc2c1` gave TRHR ag 9, D1 antagonist -30*, D1 agonist 32*, TRHR PAM -9, LDHA block -2 and D1 PAM -3.
COc1ccc2oc(C(=O)NCCN3CCOCC3)c(C)c2c1OC was read as TRHR ag 1, D1 antagonist 20, D1 agonist 0, TRHR PAM 34*, LDHA block 4 and D1 PAM -1.
NC(=O)CCC(NC(=O)c1ccc(-c2ccc(F)cc2)o1)C(=O)O (stereo unspecified) was read as LDHA block 5.
`CC(C)Oc1ccc(/C=C(/NC(=O)c2ccccc2)C(=O)NC(Cc2ccccc2)C(=O)O)cc1` (stereo unspecified) gave TRHR ag 0, D1 antagonist -5, D1 agonist 2, TRHR PAM -3 and LDHA block -8.
`CCn1ncc([N+](=O)[O-])c1C(=O)Nc1c(C)nn(Cc2ccc(F)cc2)c1C` gave TRHR ag -1, D1 antagonist -40*, D1 agonist 2, TRHR PAM -4, LDHA block 0 and D1 PAM -3.
`Fc1ccc(Nc2nc(NC3CCCC3)nc3c2cnn3-c2ccccc2)cc1` gave LDHA block 7.
